Reference: PubChem BioAssay (NCATS)
Inconclusive results are not listed. Calls of active or inactive are those of the source. Calls follow the shape of the dose curve; as a rule, active = well fitted activation curve with a large enough effect; inconclusive = small, poorly fitted or top-dose-only effect; inactive = flat fitted curve, though single readings scatter.

Assay: qHTS for Activators of Parkin Expression: LOPAC Validation Assay (NLuc Reporter) (AID 720572)
Details: Parkin promoter NanoLuc reporter cells, luminescence, percent of positive control, DMSO as zero; series mostly up to 46.1 µM
Outline: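 Parkin promoter-driven FLuc/NLuc neuronal reporter cells; 24 h plating, 7-pt dose response, 24 h at 37 C/5% CO2; FLuc then NanoLuc reagent, 10 min each, luminescence; DMSO/positive control normalized.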

| SMILES | outcome |
| --- | --- |
| Cc1c(C(=O)c2cccc3ccccc23)c2cccc3c2n1[C@H](CN1CCOCC1)CO3 | inactive |
| NC(=O)CN1CC(O)CC1=O (centres undefined) | inactive |
| C#CCOC(=O)C1=CCCN(C)C1 | inactive |
| CC(=O)NCCc1c[nH]c2ccccc12 | inactive |
| CCCCc1ccc(C(=O)O)nc1 | inactive |
| O=C(N[C@H]1CN2CCC1CC2)c1ccc(Cl)cc1 | inactive |
| CC(C)NC(C)Cc1ccc(I)cc1 (centres undefined) | inactive |
| CC[C@@H](C(N)=O)N1CCCC1=O | inactive |
| CC[C@@]1(O)C(=O)OCc2c1cc1n(c2=O)Cc2cc3ccccc3nc2-1 | inactive |
| O=C(O)CC[N+](=O)[O-] | inactive |
| CCCN(CCC)[C@@H]1CCc2ccc(O)cc2C1 | inactive |
| C[C@@H](N)Cc1cnc[nH]1 | inactive |
| c1ccc2sc(C3(N4CCCCC4)CCCCC3)cc2c1 | inactive |
| COC(=O)[C@@H](N)CCCN=C(N)N[N+](=O)[O-] | inactive |
| c1ccc(C2(c3ccccc3)CC2C2=NCCN2)cc1 (centres undefined) | inactive |
| O=C1CCCN1CC#CCN1CCCC1 | inactive |
| CC1=NN=C(c2ccc(N)cc2)c2cc3c(cc2C1)OCO3 | inactive |
| c1ccc(CCCN2CCN(CCOC(c3ccccc3)c3ccccc3)CC2)cc1 | inactive |
| C[C@@H]1O[C@H](C[N+](C)(C)C)C[C@H]1O | inactive |
| S=C(NC1CCCCC1)N1CCC(c2cnc[nH]2)CC1 | inactive |
| NC(CP(=O)(O)O)C(=O)O (centres undefined) | inactive |
| Oc1ccc2c3c1O[C@H]1c4[nH]c5c(c4C[C@@]4(O)[C@@H](C2)N(CC2CC2)CC[C@]314)C[C@@]1(O)[C@H]2Cc3ccc(O)c4c3[C@@]1(CCN2CC1CC1)[C@H]5O4 | inactive |
| NCCc1c[nH]c2ccccc12 | inactive |
| COc1cc(C(O)CN)ccc1O (centres undefined) | inactive |
| C/C=C(/C)C(=O)O[C@H]1C(C)=C2[C@H]([C@@H]1OC(=O)CCCCCCC)[C@@](C)(OC(C)=O)C[C@H](OC(=O)CCC)[C@@]1(O)[C@H]2OC(=O)[C@@]1(C)O | inactive |
| NC1CC1c1ccccc1 (centres undefined) | inactive |
| CCCN1CCC[C@H](c2cccc(O)c2)C1 | inactive |
| NC(N)=NOCCC(N)C(=O)O (centres undefined) | inactive |
| COc1ccc2c(c[n+](C)c3c4cc5c(cc4ccc23)OCO5)c1OC | inactive |
